Assay outcomes deposited in PubChem by several laboratories.
This is a sample that favours compounds with a hit; in the whole collection about 3.5% have one here.
UGM FP inh – inhibitors of M. tuberculosis UDP-galactopyranose mutase; P9WIQ1; purified UGM, fluorescence polarization probe displacement; inhibition, % at 10 µM; 320,000 compounds, 0.06% hits; in the data active = inhibition above about 10%, passing the limit was not always enough
FadD28 FP inh – blocks FadD28 binding to the bisubstrate probe; fluorescence polarization; 360,000 compounds, 0.22% hits; inhibition, % at 12.5 µM; in the data active = inhibition above about 8.5%, passing the limit was not always enough
GDH-TPI counter-1 – inhibits GDH-TPI coupling enzymes, artifact for Mtb FBA screen. inhibition, % at 4.8 µM. 360,000 compounds, 1.2% hits. AID 588335. GDH-TPI coupled enzyme counterscreen, NADH absorbance; in the data active = inhibition above about 30%;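 also: 0% = DMSO wells and 100% = wells lacking the enzyme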
FBA Mtb inh – inhibits M. tuberculosis FBA enzyme; purified M. tuberculosis FBA, fluorescence read-out; P9WQA3; AID 588726; 360,000 compounds, 2.3% hits; inhibition, % at 1 µM;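 also: 0% = vehicle and 100% = reference inhibitor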
Target sequence (P9WQA3 whole entry, looked up): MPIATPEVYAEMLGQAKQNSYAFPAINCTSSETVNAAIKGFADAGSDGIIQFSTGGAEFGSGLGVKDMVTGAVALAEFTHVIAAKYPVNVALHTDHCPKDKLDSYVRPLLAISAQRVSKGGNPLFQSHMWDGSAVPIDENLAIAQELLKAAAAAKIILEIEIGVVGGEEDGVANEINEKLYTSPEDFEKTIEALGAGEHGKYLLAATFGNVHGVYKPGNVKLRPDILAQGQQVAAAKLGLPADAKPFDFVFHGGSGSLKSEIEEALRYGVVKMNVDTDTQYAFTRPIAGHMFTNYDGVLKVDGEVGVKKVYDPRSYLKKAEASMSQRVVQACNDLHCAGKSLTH
Mtb hypoxia inh – Mtb hypoxia fluorescent reporter inhibition; M. tuberculosis hypoxia-regulated fluorescent reporter, fluorescence; fluorescence inhibition, % (no concentration beside the values); 300,000 compounds, 0.1% hits; in the data active = fluorescence inhibition mostly above about 23%, no sharp cut-off; inactive = mostly below about 17%
Rv3671c inh – inhibitors of M. tuberculosis serine protease Rv3671c | P9WHR9 | inhibition, % at 5.96 µM | 320,000 compounds, 0.048% hits; in the data active = inhibition above about 38%;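 also: extracellular domain of Rv3671c used as enzyme; 0% = enzyme with DMSO and 100% = no enzyme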
Mtb FBA inh conf – confirmation of M. tuberculosis fructose-bisphosphate aldolase inhibitors | shares compounds with FBA Mtb inh | purified M. tuberculosis FBA, fluorescence read-out | inhibition, % at 1 µM | 5,600 compounds, 78% hits | AID 651616;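 also: 0% = vehicle wells and 100% = reference inhibitor wells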
GDH-TPI counter-2 – counter-screen for M. tuberculosis FBA inhibitors: GDH-TPI coupled enzyme inhibition. AID 652141. shares compounds with FBA Mtb inh. 5,600 compounds, 81% hits. GDH-TPI coupled enzyme counterscreen, fluorescence. inhibition, % at 1 µM; in the data active = inhibition above about 10%
* hit, by the source's call; . = not tested or not shown; + = active, no number. Rule as the data show it, unless noted: active = inhibition above about 27%; inactive = the rest.

SMILES | UGM FP inh | FadD28 FP inh | GDH-TPI counter-1 | FBA Mtb inh | Mtb hypoxia inh | Rv3671c inh | Mtb FBA inh conf | GDH-TPI counter-2
O=C(CNC(=O)c1cccc(Br)c1)NN=Cc1cccnc1 | . | . | . | . | 1 | . | . | .
Cc1ccccc1C(=O)N/N=C/c1ccc(Sc2ccccn2)o1 | 1 | -2 | 26 | 1 | . | -12 | . | .
Cc1cccc(NC(=O)CNC(=O)COC(=O)C2CC2C)c1C (centres undefined) | 1 | 0 | -2 | 30* | 8 | 7 | 2 | -2
Cc1ccc(N2CCN(N=Cc3ccncc3)CC2)cc1 | . | . | . | . | 5 | . | . | .
C=CC[N@@+]12CC[C@@]34c5ccccc5N5C=C6C7CC8[C@@]9(CC[N@@+]8(CC=C)CC7=CCO)c7ccccc7N(C=C(C(CC31)C(=CCO)C2)C54)C69 (some centres undefined) | . | . | . | . | -1 | . | . | .
COc1ccc(OCC(=O)NCc2cccnc2)cc1 | 4 | -2 | 7 | -5 | . | 3 | . | .
COC(=O)C1=C(c2cccc(OC)c2OC)CC2CCC1N2C(=O)N1CCC(O)CC1 (centres undefined) | . | . | . | . | 6 | . | . | .
CCCCCC(=O)NN=Cc1ccc([N+](=O)[O-])o1 | . | . | . | . | 2 | . | . | .
CCc1ccc2oc(-c3cccc(N)c3)nc2c1 | 1 | -4 | 4 | 63* | 0 | 1 | 127* | 104*
Cc1ccc(C(=O)/C=C/Nc2cccc([N+](=O)[O-])c2)o1 | 0 | -1 | 19 | -4 | -3 | -15 | . | .
CCN(CC)C(=O)[C@H]1C[C@H](CC(=O)NCCCN(C)C)C(=O)N2CCc3c([nH]c4cc(-c5ccco5)ccc34)[C@]12C | . | -1 | -3 | 46* | 6 | . | + | +
CN1CCC(=O)N(C(CC#N)c2ccccc2)CC1 (centres undefined) | . | . | . | . | 8 | . | . | .
C=CCC(=O)N1CCCC(CCC(=O)NCc2ccccc2F)C1 (centres undefined) | -3 | 0 | -3 | 33* | 12 | -7 | 46* | 47*
Cc1cc(C)cc(Cn2c3ccc(NC(=S)NCc4ccccc4F)cc3c(=O)n2C)c1 | . | -1 | 5 | 25 | . | . | . | .
O=C(CSc1ccc(Cl)cc1)Nc1cccc(-c2nc3ccccc3[nH]2)c1 | . | 0 | 17 | 35* | 13 | -30 | + | +
CCOc1ccc(N(CC(=O)NN=Cc2ccc(OC(C)C)cc2)S(C)(=O)=O)cc1 | . | . | . | . | 2 | . | . | .
O=C(C=Cc1cccs1)Nc1ccc(N2CCOCC2)c(S(=O)(=O)Nc2ccccc2Cl)c1 | . | . | . | . | 2 | . | . | .
COc1ccc2c(ccc[n+]2CC(=O)c2ccccc2)c1 | -2 | -2 | 13 | 26 | 0 | . | . | .
COc1cccc(-c2c(-c3cc(OC)cc(OC)c3)n(C)c3ccc(-c4cccc5[nH]ccc45)cc23)c1 | 1 | -2 | 25 | 54* | 8 | -4 | + | +
CCCCNC(=O)OC1CC2CCC(=O)N3CCC(C1)C23 (centres undefined) | . | . | . | . | 4 | . | . | .
Cc1ccccc1COC(=O)c1nn(-c2ccccc2)nc1N | 0 | -1 | 0 | 97* | 2 | -20 | 79* | 67*
Cc1ccc(NC(=O)Cn2nnc(C(=O)NCc3ccco3)c2N)cc1 | 3 | -1 | -4 | -6 | 5 | 3 | . | .
CC1=CC(C)[C@H](/C=N/n2c(=O)[nH]c3c([nH]c4ccc(C)cc43)c2=O)C(C)C1 (some centres undefined) | 3 | -2 | 1 | 53* | . | 6 | -1 | -3
O=C(COc1ccc([N+](=O)[O-])cc1)Nc1nc(-c2ccccn2)cs1 | 0 | -5 | 10 | 28* | 19 | -24 | + | +
COc1cc(C=NNC(=O)C(=O)NCc2ccco2)cc(Br)c1O | . | . | . | . | 15 | . | . | .
SMILES | UGM FP inh | FadD28 FP inh | GDH-TPI counter-1 | FBA Mtb inh | Mtb hypoxia inh | Rv3671c inh | Mtb FBA inh conf | GDH-TPI counter-2
O=C([O-])c1ccc(-[n+]2c(-c3ccccc3)cc(-c3ccccc3)cc2-c2ccccc2)cc1 | 0 | 1 | 21 | 7 | -1 | 5 | . | .
Cn1c(=O)c2cc(NC(=O)NCc3ccc(Cl)cc3Cl)ccc2n1Cc1ccc(F)cc1 | . | 0 | 11 | 89* | . | . | + | 165*
O=C(NN=Cc1c[nH]c2ccccc12)c1ccccc1 | . | . | . | . | 12 | . | . | .
O=C(Nc1ccc(Cl)c(Cl)c1)Nc1ccccc1C(=O)O | 3 | -8 | -1 | 52* | 0 | -22 | 35* | 19*
CNc1ccc(-c2ccccc2CO)cn1 | . | -3 | 9 | 51* | . | . | 45* | 27*
COc1ccc(-c2cc(C(=O)N3CCCC(C(F)(F)F)C3)c3ccccc3n2)cc1 (centres undefined) | 0 | -5 | 19 | 96* | 6 | 4 | -1 | -4
COc1ccc(CCNC(=O)CC(C)=NNC(=O)c2ccc(Cl)cc2Cl)cc1OC | . | . | . | . | -11 | . | . | .
O=C(O)CCNC(=O)COc1ccc2c3c(c(=O)oc2c1)CCCC3 | 4 | -2 | 2 | 66* | -1 | . | 40* | 35*
O=C(COC(=O)c1ccccc1C(=O)c1ccccc1)Nc1cccc([N+](=O)[O-])c1 | -3 | 0 | 5 | 55* | . | -4 | 85* | 74*
c1csc(C2Nc3ccccc3-c3nc4ccccc4n32)c1 (centres undefined) | 0 | -1 | 22 | 58* | 8 | -16 | 138* | 97*
CC(C)(C)C(=O)c1sc2nc(-c3cccs3)cc(C(F)(F)F)c2c1N | 4 | -2 | -1 | 30* | -4 | 11 | 49* | 47*
Cc1cc(=O)oc2cc3c(cc12)OCCO3 | 0 | 0 | 8 | 62* | 2 | 1 | 196* | 162*
CCOc1cc(C=NNC(=O)c2cc(C)n(-c3ccc(F)cc3)c2C)ccc1O | . | . | . | . | -1 | . | . | .
Cc1cc(C)c2c(N)c(C(=O)NN3CC(=O)N(c4ccccc4F)CC3=O)sc2n1 | -1 | -1 | 3 | 62* | -2 | -1 | 104* | 87*
Cc1ccccc1-n1c(C)nc2sccc2c1=O | 2 | -2 | 1 | 1 | 3 | -2 | . | .
CC(=NNC(=O)c1ccoc1C)c1ccc(NC(=O)C2CCCC2)cc1 | . | . | . | . | 5 | . | . | .
c1ccc(-c2nc(NCC3CC3)nc3ccsc23)cc1 | . | -4 | 1 | 42* | . | . | 138* | 97*
CCN(CC)C(=O)[C@H]1C[C@H](CC(=O)NCCc2ccccn2)C(=O)N2CCc3c([nH]c4cc(-c5ccco5)ccc34)[C@]12C | . | -3 | 9 | 40* | -2 | . | 52* | 44*
CC(=O)c1cccc(OC(=O)C2=CC=CN3CCS(=O)(=O)N=C23)c1 | 5 | -1 | 12 | 44* | 6 | -1 | 146* | 152*
CC1OC2(C)OC(=N)C1(C#N)C(C#N)(C#N)C2c1ccccc1 (centres undefined) | 0 | -2 | -4 | 53* | 17 | 12 | 62* | 50*
COc1ccc(-c2cc(C(=O)N3CCC4(CC3)OCCO4)c3ccccc3n2)cc1 | -2 | 0 | 21 | 110* | 1 | 4 | -1 | 1
O=C(c1cnc2ccc(Cl)cc2c1Cl)N1CCOCC1 | . | -2 | -4 | -2 | -3 | . | . | .
CCOC(=O)C1C2COc3ccc(Cl)cc3C2N2C(=O)c3ccccc3NC(=O)[C@@]12C (some centres undefined) | . | . | . | . | -3 | . | . | .
COc1ccc(-c2ccc(C(=O)NCC3CC3)c3occc23)c(C)c1 | . | -15 | -1 | 57* | . | . | 46* | 33*
O=C(OCC(=O)N(CCc1ccccc1)Cc1ccccc1)c1ccccc1NCCO | -1 | -5 | -8 | 66* | 4 | 8 | 164* | 106*
